Measured values from PubChem BioAssay (EPA / NIEHS).
Active and inactive are the calls of the source. How the source made its calls: active means hit-call score of the fitted dose curve at least 0.9, where 1 is the maximum; inactive means score below 0.9.

How the values were obtained:
Conditions in all cases: mRNA level, 48 h; actives raise or lower the signal
CYP2C9 (gene 1559) = test: LTEA_HepaRG_CYP2C9: Life Technologies and Expression Analysis (LTEA) Assay for CYP2C9 using HepaRG (AID 2283484)
Outline: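 Differentiated human HepaRG cells in serum-free induction medium were exposed 48 h to chemicals in 8-point half-log series from 100 uM (0.5% DMSO), in duplicate. CYP2C9 mRNA was measured by qRT-PCR, normalized to ACTB/GAPDH/POLR2A, with bidirectional fitting versus DMSO.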

CYP2E1 (gene 1571) = test: LTEA_HepaRG_CYP2E1: Life Technologies and Expression Analysis (LTEA) Assay for CYP2E1 using HepaRG (AID 2283485)
Outline: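 HepaRG cells, plated 48 h, then exposed 48 h in serum-free induction medium to eight half-log concentrations from 100 uM in 0.5% DMSO, duplicate. CYP2E1 mRNA by qRT-PCR, normalized to ACTB/GAPDH/POLR2A; bidirectional fit versus DMSO.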

CYP4A11 (gene 1579) = test: LTEA_HepaRG_CYP4A11: Life Technologies and Expression Analysis (LTEA) Assay for CYP4A11 using HepaRG (AID 2283486)
Outline: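 Readout is CYP4A11 transcript level by qRT-PCR, normalized to three housekeeping genes and fitted bidirectionally against 0.5% DMSO. Human HepaRG cells were treated 48 h, in duplicate, with an 8-point half-log series topping at 100 uM.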

[1] = read-out: Cytochrome P450 3A4 (Homo sapiens) (UniProt P08684); test: LTEA_HepaRG_CYP3A4: Life Technologies and Expression Analysis (LTEA) Assay for CYP3A4 using HepaRG (AID 2283487)
Outline: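 HepaRG, 48 h exposure, 8-pt CRC from 100 uM (half-log), 0.5% DMSO, duplicates; serum-free induction medium. Readout: CYP3A4 mRNA, qRT-PCR, ACTB/GAPDH/POLR2A normalization. Bidirectional fit vs DMSO.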

[2] = read-out: DNA damage-inducible transcript 3 (DDIT3), DDIT3 (gene 1649); test: LTEA_HepaRG_DDIT3: Life Technologies and Expression Analysis (LTEA) Assay for DNA damage-inducible transcript 3 (DDIT3) using HepaRG (AID 2283488)
Outline: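 HepaRG cells, 48 h after plating, exposed 48 h in serum-free induction medium to 8 half-log concentrations up to 100 uM in 0.5% DMSO, in duplicate. DDIT3 mRNA measured by TaqMan qRT-PCR, normalized to ACTB, GAPDH and POLR2A. Fitted bidirectionally against DMSO.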

[3] = read-out: Pro-epidermal growth factor (Homo sapiens) (UniProt P01133); test: LTEA_HepaRG_EGF: Life Technologies and Expression Analysis (LTEA) Assay for Epidermal growth factor (EGF) using HepaRG (AID 2283489)
Outline: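 EGF transcript measured by Fluidigm TaqMan qRT-PCR with three housekeeping genes for normalization, 48 h after dosing HepaRG cultures in duplicate (top 100 uM, half-log steps, 0.5% DMSO vehicle). Gain or loss relative to DMSO fitted.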

[4] = read-out: Early growth response protein 1 (EGR1) transcription factor, EGR1 (gene 1958); test: LTEA_HepaRG_EGR1: Life Technologies and Expression Analysis (LTEA) Assay for Early growth response protein 1 (EGR1) transcription factor using HepaRG (AID 2283490)
Outline: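 Differentiated HepaRG cells in serum-free induction medium exposed 48 hours, duplicate, to 8 half-log concentrations up to 100 uM in 0.5% DMSO. EGR1 mRNA measured by TaqMan qRT-PCR, normalized to ACTB, GAPDH, POLR2A; bidirectional fit versus DMSO.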

[5] = read-out: Ezrin (EZR), EZR (gene 7430); test: LTEA_HepaRG_EZR: Life Technologies and Expression Analysis (LTEA) Assay for Ezrin (EZR) using HepaRG (AID 2283491)
Outline: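 Read-out is EZR transcript level by qRT-PCR, normalized to three housekeeping genes and fitted bidirectionally against the DMSO control. Human HepaRG cells received test chemicals for 48 h at eight half-log concentrations up to 100 uM in 0.5% DMSO.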

[6] = read-out: Cytochrome P450 3A7 (Homo sapiens) (UniProt P24462); test: LTEA_HepaRG_CYP3A7: Life Technologies and Expression Analysis (LTEA) Assay for CYP3A7 using HepaRG (AID 2283492)
Outline: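 CYP3A7 transcript measured by qRT-PCR (ACTB, GAPDH, POLR2A normalization) after 48 h chemical exposure of HepaRG cells in duplicate. Eight half-log concentrations, maximum 100 uM, 0.5% DMSO vehicle; bidirectional curve fitting against DMSO baseline.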

CYP3A5 (gene 1577) = test: LTEA_HepaRG_CYP3A5: Life Technologies and Expression Analysis (LTEA) Assay for CYP3A5 using HepaRG (AID 2283493)
Outline: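 HepaRG cells, plated 48 h then in serum-free induction medium, dosed in duplicate for 48 h with eight half-log concentrations up to 100 uM in 0.5% DMSO. Gene mRNA by Fluidigm TaqMan qRT-PCR, normalized to ACTB, GAPDH, POLR2A.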

[7] = read-out: Fatty Acid-Binding Protein 1 (FABP1), FABP1 (gene 2168); test: LTEA_HepaRG_FABP1: Life Technologies and Expression Analysis (LTEA) Assay for Fatty Acid-Binding Protein 1 (FABP1) using HepaRG (AID 2283494)
Outline: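 Differentiated human HepaRG cells exposed 48 h in serum-free induction medium to eight half-log concentrations up to 100 uM (0.5% DMSO), duplicate. FABP1 mRNA by qRT-PCR, normalised to ACTB, GAPDH, POLR2A; bidirectional fitting against DMSO.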

[8] = read-out: Cytochrome P450 4A22 (Homo sapiens) (UniProt Q5TCH4); test: LTEA_HepaRG_CYP4A22: Life Technologies and Expression Analysis (LTEA) Assay for Cytochrome P450 4A22 (CYP4A22) using HepaRG (AID 2283495)
Outline: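 Gene expression measured by qRT-PCR against three housekeeping genes (ACTB, GAPDH, POLR2A), with gain or loss fitted relative to 0.5% DMSO vehicle. HepaRG cultures received 48 h chemical treatment, top concentration 100 uM, half-log steps, duplicate wells.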

[9] = read-out: Cytochrome P450 7A1 (Homo sapiens) (UniProt P22680); test: LTEA_HepaRG_CYP7A1: Life Technologies and Expression Analysis (LTEA) Assay for Cytochrome P450 7A1 (CYP7A1) using HepaRG (AID 2283496)
Outline: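 HepaRG cells plated 48 h, then switched to serum-free induction medium and exposed in duplicate for 48 h to 8-point half-log series from 100 uM in 0.5% DMSO. CYP7A1 mRNA by qRT-PCR (TaqMan), normalized to ACTB/GAPDH/POLR2A; bidirectional fit versus DMSO.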

[10] = read-out: Glutathione S-Transferase (GSTA2), GSTA2 (gene 2939); test: LTEA_HepaRG_GSTA2: Life Technologies and Expression Analysis (LTEA) Assay for Glutathione S-Transferase (GSTA2) using HepaRG (AID 2283497)
Outline: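 Differentiated human HepaRG cells were exposed in duplicate for 48 h in serum-free induction medium, 8 points from 100 uM top in half-log steps, 0.5% DMSO. GSTA2 mRNA was measured by TaqMan qRT-PCR, normalized to ACTB, GAPDH and POLR2A; bidirectional fit versus DMSO.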

[11] = read-out: Glutamate-cysteine ligase catalytic (GCLC), GCLC (gene 2729); test: LTEA_HepaRG_GCLC: Life Technologies and Expression Analysis (LTEA) Assay for Glutamate-cysteine ligase catalytic (GCLC) using HepaRG (AID 2283498)
Outline: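 Differentiated HepaRG cells exposed 48 h in serum-free induction medium, eight-point half-log series topping at 100 uM in 0.5% DMSO, duplicates. GCLC mRNA by qRT-PCR normalized to ACTB, GAPDH and POLR2A, fitted bidirectionally versus DMSO.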

[12] = read-out: growth arrest and DNA damage 45 (GADD45G), GADD45G (gene 10912); test: LTEA_HepaRG_GADD45G: Life Technologies and Expression Analysis (LTEA) Assay for growth arrest and DNA damage 45 (GADD45G) using HepaRG (AID 2283499)
Outline: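 GADD45G transcript level by qRT-PCR (housekeeping-normalized: ACTB, GAPDH, POLR2A) after 48 h chemical treatment of a single HepaRG lot in serum-free induction medium; eight-point half-log series up to 100 uM in 0.5% DMSO, duplicates, up- or down-regulation scored.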

[13] = read-out: Glutamate-cysteine ligase regulatory (GCLM), GCLM (gene 2730); test: LTEA_HepaRG_GCLM: Life Technologies and Expression Analysis (LTEA) Assay for Glutamate-cysteine ligase regulatory (GCLM) using HepaRG (AID 2283500)
Outline: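 Differentiated HepaRG cells exposed 48 h in serum-free induction medium to eight half-log concentrations up to 100 uM (0.5% DMSO). GCLM mRNA by TaqMan qRT-PCR, normalized to ACTB, GAPDH and POLR2A; bidirectional fit versus DMSO.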

[14] = read-out: Glutathione S-transferase M3 (GSTM3), GSTM3 (gene 2947); test: LTEA_HepaRG_GSTM3: Life Technologies and Expression Analysis (LTEA) Assay for Glutathione S-transferase M3 (GSTM3) using HepaRG (AID 2283501)
Outline: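 GSTM3 transcript levels came from Fluidigm TaqMan qRT-PCR normalized to three housekeeping genes, fitted in both directions against DMSO. HepaRG cultures received chemicals for 48 h in serum-free induction medium (0.5% DMSO), 8 half-log concentrations up to 100 uM, duplicate.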

[15] = read-out: Heat shock 70 kDa protein 1 (HSPA1A), gene 3303; test: LTEA_HepaRG_HSPA1A: Life Technologies and Expression Analysis (LTEA) Assay for Heat shock 70 kDa protein 1 (HSPA1A) using HepaRG (AID 2283502)
Outline: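 Human HepaRG cells in serum-free induction medium were exposed in duplicate for 48 h to 8 half-log concentrations, highest 100 uM, in 0.5% DMSO. HSPA1A mRNA read by TaqMan qRT-PCR, normalized to ACTB, GAPDH, POLR2A, fitted bidirectionally against DMSO.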

[16] = read-out: Hypoxia-inducible factor 1-alpha (Homo sapiens) (UniProt Q16665); test: LTEA_HepaRG_HIF1A: Life Technologies and Expression Analysis (LTEA) Assay for Hypoxia-inducible factor 1 (HIF1A) Trancription factor using HepaRG (AID 2283503)
Outline: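 Differentiated HepaRG cells in serum-free induction medium exposed 48 h, in duplicate, to 8-point half-log series from 100 uM in 0.5% DMSO. HIF1A mRNA measured by TaqMan qRT-PCR, normalized to ACTB/GAPDH/POLR2A, fitted bidirectionally versus DMSO.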

Measured: AC50

Hypoxia-inducible factor 1-alpha (Homo sapiens), sequence (Q16665 whole entry, looked up): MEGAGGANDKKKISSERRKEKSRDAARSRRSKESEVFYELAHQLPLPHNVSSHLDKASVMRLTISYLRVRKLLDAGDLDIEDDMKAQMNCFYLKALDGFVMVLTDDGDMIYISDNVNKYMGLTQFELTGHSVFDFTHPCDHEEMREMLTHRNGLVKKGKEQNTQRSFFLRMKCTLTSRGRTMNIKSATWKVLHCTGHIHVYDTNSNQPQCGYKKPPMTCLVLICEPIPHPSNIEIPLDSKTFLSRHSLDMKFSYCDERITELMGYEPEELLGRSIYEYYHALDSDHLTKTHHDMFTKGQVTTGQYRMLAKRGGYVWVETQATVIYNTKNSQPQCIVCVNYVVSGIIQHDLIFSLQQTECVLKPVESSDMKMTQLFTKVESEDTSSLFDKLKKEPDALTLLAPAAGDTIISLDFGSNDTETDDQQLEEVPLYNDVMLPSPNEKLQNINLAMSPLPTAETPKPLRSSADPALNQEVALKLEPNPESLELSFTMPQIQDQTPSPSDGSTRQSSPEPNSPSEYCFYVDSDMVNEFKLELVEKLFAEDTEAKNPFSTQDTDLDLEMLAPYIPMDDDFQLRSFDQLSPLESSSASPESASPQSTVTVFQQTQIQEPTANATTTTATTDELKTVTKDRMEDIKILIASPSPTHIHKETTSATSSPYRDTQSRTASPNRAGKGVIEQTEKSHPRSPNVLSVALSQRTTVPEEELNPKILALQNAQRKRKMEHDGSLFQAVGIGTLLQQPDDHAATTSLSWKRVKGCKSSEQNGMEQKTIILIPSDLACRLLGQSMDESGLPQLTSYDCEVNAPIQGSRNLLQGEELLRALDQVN
Cytochrome P450 3A7 (Homo sapiens), sequence (P24462 whole entry, looked up): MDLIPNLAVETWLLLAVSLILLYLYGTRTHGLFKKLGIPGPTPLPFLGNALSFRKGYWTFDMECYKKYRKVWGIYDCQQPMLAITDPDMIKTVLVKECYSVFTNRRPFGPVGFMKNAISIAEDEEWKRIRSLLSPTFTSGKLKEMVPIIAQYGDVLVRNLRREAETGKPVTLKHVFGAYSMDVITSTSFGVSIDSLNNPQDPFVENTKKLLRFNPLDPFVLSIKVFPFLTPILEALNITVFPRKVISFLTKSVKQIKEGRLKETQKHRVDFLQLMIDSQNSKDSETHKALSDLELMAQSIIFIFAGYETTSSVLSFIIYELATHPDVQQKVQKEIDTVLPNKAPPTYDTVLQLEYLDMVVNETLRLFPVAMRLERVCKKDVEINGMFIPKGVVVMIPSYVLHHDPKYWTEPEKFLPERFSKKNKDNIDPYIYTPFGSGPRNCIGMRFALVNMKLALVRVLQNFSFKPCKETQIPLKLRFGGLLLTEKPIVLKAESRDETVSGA
Cytochrome P450 3A4 (Homo sapiens), sequence (P08684 whole entry, looked up): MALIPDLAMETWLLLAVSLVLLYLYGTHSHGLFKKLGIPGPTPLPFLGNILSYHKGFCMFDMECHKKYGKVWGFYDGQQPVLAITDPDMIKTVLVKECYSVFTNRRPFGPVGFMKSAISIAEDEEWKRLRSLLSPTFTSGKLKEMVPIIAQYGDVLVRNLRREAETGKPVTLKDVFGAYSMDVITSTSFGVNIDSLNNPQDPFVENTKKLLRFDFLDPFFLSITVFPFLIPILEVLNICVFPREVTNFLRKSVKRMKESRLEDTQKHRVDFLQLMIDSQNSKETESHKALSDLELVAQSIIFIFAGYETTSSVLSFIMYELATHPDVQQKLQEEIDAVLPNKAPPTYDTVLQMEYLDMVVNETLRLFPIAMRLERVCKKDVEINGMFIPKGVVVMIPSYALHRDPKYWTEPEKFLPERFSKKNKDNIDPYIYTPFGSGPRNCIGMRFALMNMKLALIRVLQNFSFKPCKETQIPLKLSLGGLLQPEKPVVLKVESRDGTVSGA

CCn1nc(Cc2ccccc2)cc1C1CCN(C[C@H]2C[C@H](N(C)[C@@H](C(=O)O)C(C)C)C[C@@H]2c2cccc(F)c2)CC1
active: CYP2C9 (gene 1559) 27.8 µM | CYP2E1 (gene 1571) 20.4 µM | CYP4A11 (gene 1579) 50 µM | [2] 50 µM | [8] 43.5 µM | [9] 13.4 µM | [10] 50 µM | [12] 76.1 µM
inactive: all other assays above

CC(=O)OCCC(C)C
inactive: all assays above

CCOc1cccc(-n2cc(C(=O)N3CCN(c4cc(C(=O)O)c5ccccc5c4)CC3)nc2-c2ccc(C)cc2)c1
inactive: [5] | [6] | [14]
active: CYP2C9 (gene 1559) 31.6 µM | CYP2E1 (gene 1571) 14.7 µM | CYP4A11 (gene 1579) 28.9 µM | [1] 31.1 µM | [2] 12.4 µM | [3] 88 µM | [4] 83.7 µM | CYP3A5 (gene 1577) 80.5 µM | [7] 30.2 µM | [8] 29.8 µM | [9] 33.6 µM | [10] 32.3 µM | [11] 79.2 µM | [12] 13.1 µM | [13] 11.5 µM | [15] 86.5 µM | [16] 75 µM

CCCCCCCCCCCCc1ccccc1
inactive: all assays above

CC(O)CN(CCN(CC(C)O)CC(C)O)CC(C)O (centres undefined)
active: CYP4A11 (gene 1579) 12.8 µM | [4] 12.6 µM | CYP3A5 (gene 1577) 12.4 µM | [10] 12.5 µM
not listed: [16]
inactive: all other assays above

COc1ccc(/C=C/S(=O)(=O)NC(=O)c2ccc(C)cc2Cl)cc1
active: CYP2E1 (gene 1571) 69.6 µM | [6] 20.1 µM | [10] 80.8 µM
inactive: all other assays above
